Source: PubChem BioAssay (EPA / NIEHS)
Active and inactive are the calls of the source. How the source made its calls: active means hit-call score of the fitted dose curve at least 0.9, where 1 is the maximum; inactive means score below 0.9.

Each molecule was assayed on X-box binding protein 1 (XBP1), XBP1 (gene 7494) (assay: LTEA_HepaRG_XBP1: Life Technologies and Expression Analysis (LTEA) Assay for X-box binding protein 1 (XBP1) using HepaRG (AID 2283540)). Settings: mRNA level, 48 h; actives raise or lower the signal.
Description: LTEA_HepaRG is a cell based, multiplexed-readout assay that uses HepaRG, a human liver cell line, with measurements taken at 48 hours after chemical dosing on a 96-well plate.LTEA_HepaRG_XBP1 is one of 102 assay component(s) measured in the LTEA HepaRG cell culture assay. It is a marker of Diseases associated with XBP1 including Major Affective Disorder 7 and Bipolar Disorder.Data from the assay component LTEA_HepaRG_XBP1 was analyzed into 1 endpoint. This assay endpoint, LTEA_HepaRG_XBP1, was analyzed with bidirectional fitting relative to DMSO as the negative control and baseline of activity. Using a type of inducible reporter, measures of mRNA induction for gain or loss-of-signal activity can be used to understand regulation of transcription factor activity. To generalize the intended target to other relatable targets, this assay endpoint is annotated to the dna binding intended target family, where the subfamily is basic leucine zipper.
A total of 1060 chemcials from the ToxCast library were tested in eight-point concentration-response experiments. Cell culture and cytotoxicity assays were conducted at Thermo Fisher Scientific's Custom Services facility (Madison, WI). A single lot of human HepaRG cells (Thermo Fisher Scientific, Frederick, MD) was used for the cell culture experiments. 96-well format collagen type I coated plates of human HepaRG cells were prepared using established methods. Briefly, cryopreserved HepaRG cells were thawed, plated at a density of approximately 100,000 cells/well in HepaRG Thaw, Plate, and General Purpose media (HPRG770, Thermo Fisher Scientific), and incubated for 48 hours. 0.5% DMSO was selected as vehicle control to balance the requisite need of DMSO in HepaRG cultures to maintain differentiation (for example, baseline metabolism, proportions of hepatocytes vs. cholangiocytes), while enabling further hepatic receptor pathway activation (for example, PXR and CAR) in response to chemical exposure. 48 hours after plating, the culture medium was replaced with HepaRG Serum-Free Incudtion Media. Cells were exposed to each test chemical in duplicate and maintained in CO2 incubators for another 48 hours. Chemical plates were thawed to room temperature and 200x concentrations of treatment groups were prepared. 8-point conentration-reponse curves were made with the highest exposure at 100 uM, followed by half-log dilutions, all in 0.5% DMSO. Each test plate contained variouse controls, induction positive controls (1mM phenobarbital), cytotoxicity positive controls ([…] aflatoxin B1), vehicle controls (0.5% DMSO), and total lysis controls (0.5% DMSO). Cell morphology images were taken using an Essen IncuCyte FLR automated microscope, with six 96-well plates imaged in about 24 minutes. Images were captured and exported and JPEG files. Spent culture media was transfered to black-well plates for the LDH assay, and remaining media was sorted at -80 C for later use. Cells were treated with RLT buffer and frozen until shipped for gene expression analysis. Total RNA was isolated from the cell suspension in 75 uL of Buffer RLT (Qiagen, Germantown, MD 20874) by Quintiles/Expression Analysis (Durham, NC) using a custom isolation procedure. Total RNA from each plate well was transferred to a preamplification plate. Fluidigm's 96.96 Dynamic ArrayTM (Fluidigm, Amsterdam, the Netherlands) technology was used for gene expression analyses by quantitative reverse transcription polymerase chain reaction (qRT-PCR, performed by Quintiles/Expression Analysis, Durham, NC)89. Standard TaqManTM Assays (Applied Biosystems/ThermoFisher Scientific, Foster City, CA) were used to assess the expression of 93 genes selected based on their selectivity and sensitivity to important hepatic receptors known to be modulated by environmental chemicals; importance in human hepatocyte functionality; and hepatotoxicity. […]

| Structure (SMILES) | outcome | AC50 |
| --- | --- | --- |
| Cc1occc(=O)c1O | inactive |  |
| CCCCCCCCCC[N+](C)(C)[O-] | inactive |  |
| CC(C)c1cccc(C(C)C)c1 | inactive |  |
| CN(C)CCCN1c2ccccc2Sc2ccc(Cl)cc21 | inactive |  |
| S=c1[nH]c2ccccc2s1 | inactive |  |
| CN(C)C(=O)NC1(c2ccccc2)CCN(CCC[C@]2(c3ccc(Cl)c(Cl)c3)CCCN(C(=O)c3ccccc3)C2)CC1 |  | 12.5 µM (active) |
| C/C=C/C=C/C(=O)O | inactive |  |
| c1ccc2occc2c1 | inactive |  |
| N[C@@H](Cc1c[nH]c2ccccc12)C(=O)O | inactive |  |
| COc1ccc(C(=O)Nc2nc3ccccc3c(NCc3ccccc3)c2C#N)cc1 |  | 13.2 µM (active) |
| Cc1cc(Cc2ccc(N)c(C)c2)ccc1N | inactive |  |
| O=C(O)c1cccnc1 | inactive |  |
| COC(=O)CCC(=O)OC | inactive |  |
| CCOCCOCCO | inactive |  |
| COc1ccc(OC(F)(F)F)cc1CN[C@H]1CCCN[C@H]1c1ccccc1 | inactive |  |
| Cn1cnc2c1c(=O)[nH]c(=O)n2C | inactive |  |
| Nc1nc(=S)c2[nH]cnc2[nH]1 |  | 15.7 µM (active) |
| CC(C)(O)c1ccc(CNC(=O)c2cccnc2Oc2ccc(F)cc2)cc1 | inactive |  |
| CC(N)=O | inactive |  |
| O=C1OC(c2ccc(O)cc2)(c2ccc(O)cc2)c2ccccc21 | inactive |  |

| Structure (SMILES) | outcome | AC50 |
| --- | --- | --- |
| CO[C@@H]1COCC[C@@H]1N[C@@H]1CC[C@@](C(=O)N2CCc3ncc(C(F)(F)F)cc3C2)(C(C)C)C1 | inactive |  |
| Oc1ccccc1O | inactive |  |
| CC(=O)O[C@]1(C(C)=O)CC[C@H]2[C@@H]3C=C(Cl)C4=CC(=O)[C@@H]5C[C@@H]5[C@]4(C)[C@H]3CC[C@@]21C | inactive |  |
| OCC(CO)n1cnc(-c2ccc(F)cc2)c1-c1ccnc(Oc2ccccc2)n1 | inactive |  |
| O=C(Oc1ccccc1)c1cccc(C(=O)Oc2ccccc2)c1 | inactive |  |
| O=C1O[C@H]([C@H](O)CO)C(O)=C1O | inactive |  |
| CC(=O)[C@@]1(O)CC[C@H]2[C@@H]3CCC4=CC(=O)CC[C@]4(C)[C@H]3CC[C@@]21C | inactive |  |
| CC(COCC(C)OC(=O)c1ccccc1)OC(=O)c1ccccc1 (stereo not given) | inactive |  |
| O=[Si]=O | inactive |  |
| CN(C)C(=O)NC1(c2ccccc2)CCN(CC[C@@]2(c3ccc(F)c(F)c3)CN(C(=O)c3ccccc3)CCO2)CC1 | inactive |  |
| O=C(O)CC(O)(CC(=O)O)C(=O)O | inactive |  |
| C=CCc1ccc(OC)c(OC)c1 | inactive |  |
| NC=O | inactive |  |
| CC(=O)S[C@H](C(=O)N[C@H]1Cc2ccccc2[C@H]2CCC[C@@H](C(=O)O)N2C1=O)C(C)C | inactive |  |
| O=Cc1ccccc1C=O | inactive |  |
| COC(=O)CCCC(=O)OC | inactive |  |
| O=C(NS(=O)(=O)/C=C/c1cccs1)c1ccc(F)cc1Br | inactive |  |
| Cc1cn([C@H]2C=C[C@@H](CO)O2)c(=O)[nH]c1=O | inactive |  |
| CC(=O)O | inactive |  |
| Cc1c(C)c2c(c(C)c1O)CCC(C)(COc1ccc(CC3SC(=O)NC3=O)cc1)O2 (stereo not given) | inactive |  |
